Assay results as given in PubChem BioAssay AID1159580 (chemical genetic matrix, 2015).
Where “and” joins values, the source holds several entries; their conditions need not be identical. Equal entries are not always repeated. In all, about 5,500 compounds went through this assay and about 2,000 (36%) were called active. Roughly 18% stayed inconclusive and do not appear here. No stated cut-off is given here; in the data, active means normalized growth mostly below about 0.91 (no sharp cut-off); inconclusive means no clear call, values can overlap the other calls; inactive means mostly above about 0.92. The list shows a part of the results.

Test: chemical genetic growth profiling, strain panel (AID 1159580);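 further: tested at 20 µM; growth read once vehicle control cultures reached saturation at 30 °C; 1 = growth at the plate median or of vehicle wells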
Conditions: S. cerevisiae deletion strains, growth OD

Measured: normalized growth

CC[C@@H](C(=O)C(C)[C@@H](O)[C@H](C)CCc1ccc(C)c(O)c1C(=O)O)C1OC(CC)(C2CC[C@](O)(CC)[C@H](C)O2)C[C@@H]1C (stereo partly drawn)
inactive: locus YAL013W, strain DEP1, stronger effect = lower value 1.05 | locus YAL021C, strain ccr4, stronger effect = lower value 1.03 | locus YAL026C, strain drs2, stronger effect = lower value 0.949 | locus YAL030W, strain snc1, stronger effect = lower value 1.06 | locus YBL061C, strain skt5, stronger effect = lower value 1.06 | locus YBR009C, strain hhf1, stronger effect = lower value 1.01 | locus YBR023C, strain chs3, stronger effect = lower value 1.06 | locus YBR229C, strain ROT2, stronger effect = lower value 1.04 | locus YBR231C, strain swc5, stronger effect = lower value 1.07 | locus YBR279W, strain paf1, stronger effect = lower value 1.06 | locus YCL011C, strain gbp2, stronger effect = lower value 1.06 | locus YCL016C, strain dcc1, stronger effect = lower value 1.05 | locus YCL029C, strain bik1, stronger effect = lower value 1.02 | locus YCL061C, strain MRC1, stronger effect = lower value 1.04 | locus YCR088W, strain abp1, stronger effect = lower value 1.07 | locus YDL005C, strain med2, stronger effect = lower value 1.08 | locus YDL035C, strain GPR1, stronger effect = lower value 0.978 | locus YDL040C, strain nat1, stronger effect = lower value 1.06 | locus YDL074C, strain BRE1, stronger effect = lower value 0.938 | locus YDL101C, strain DUN1, stronger effect = lower value 1.03 | locus YDL134C, strain PPH21, stronger effect = lower value 1.02 | locus YDL185W, strain tfp1, stronger effect = lower value 0.993 | locus YDL192W, strain arf1, stronger effect = lower value 1.01 | locus YDR001C, strain nth1, stronger effect = lower value 1.07 | locus YDR069C, strain doa4, stronger effect = lower value 1.02 | locus YDR101C, strain arx1, stronger effect = lower value 1.04 | locus YDR150W, strain NUM1, stronger effect = lower value 1.05 | locus YDR159W, strain sac3, stronger effect = lower value 0.996 | locus YDR162C, strain NBP2, stronger effect = lower value 1.01 | locus YDR195W, strain ref2 1.05 | locus YDR297W, strain sur2, stronger effect = lower value 1.05 | locus YDR318W, strain mcm21, stronger effect = lower value 1.01 | locus YDR334W, strain swr1, stronger effect = lower value 1.08 | locus YDR335W, strain msn5, stronger effect = lower value 1.08 | locus YDR388W, stronger effect = lower value 1.02 | locus YDR502C, strain sam2, stronger effect = lower value 1 | locus YEL003W, strain gim4, stronger effect = lower value 1.04 | locus YEL037C, strain rad23, stronger effect = lower value 1.07 | locus YEL061C, strain CIN8 (second series), stronger effect = lower value 1.08 | locus YEL061C, strain CIN8, stronger effect = lower value 1.02 | locus YER015W, strain faa2, stronger effect = lower value 1.06 | locus YER016W, strain bim1, stronger effect = lower value 1.05 | locus YER110C, stronger effect = lower value 1.02 | locus YER111C, strain swi4, stronger effect = lower value 1.07 | locus YER155C, strain BEM2 (second series), stronger effect = lower value 1.04 | locus YER167W, strain BCK2, stronger effect = lower value 1.02 | locus YFR010W, strain ubp6, stronger effect = lower value 1.06 | locus YGL078C, strain dbp3, stronger effect = lower value 0.998 | locus YGL086W, strain mad1, stronger effect = lower value 1.05 | locus YGL167C, strain pmr1, stronger effect = lower value 1.07 | locus YGL173C, strain kem1, stronger effect = lower value 1.04 | locus YGL240W, strain doc1, stronger effect = lower value 1.03 | locus YGL248W, strain PDE1, stronger effect = lower value 1.02 | locus YGL253W, strain hxk2, stronger effect = lower value 1.06 | locus YGR135W, strain pre9, stronger effect = lower value 0.981 | locus YGR252W, strain gcn5, stronger effect = lower value 0.967 | locus YHR013C, strain ard1, stronger effect = lower value 1.1 | locus YHR027C, strain rpn1, stronger effect = lower value 1.07 | locus YHR030C, strain SLT2, stronger effect = lower value 1.03 and 0.969 | locus YHR079C, strain IRE1 (second series), stronger effect = lower value 1.02 | locus YHR079C, strain IRE1, stronger effect = lower value 0.944 | locus YHR094C, strain hxt1, stronger effect = lower value 1.03 | locus YHR129C, strain ARP1, stronger effect = lower value 1.04 | locus YHR142W, strain chs7, stronger effect = lower value 1.08 | locus YHR200W, strain rpn10, stronger effect = lower value 1.02 | locus YIL066C, strain RNR3, stronger effect = lower value 1.02 | locus YIL073C, strain SPO22, stronger effect = lower value 0.988 | locus YIL125W, strain kgd1, stronger effect = lower value 1 | locus YIR030C, strain dcg1, stronger effect = lower value 1.03 | locus YJL092W, strain hpr5, stronger effect = lower value 1.06 | locus YJL095W, strain BCK1 (second series), stronger effect = lower value 1.06 | locus YJL095W, strain BCK1, stronger effect = lower value 1.02 and 0.976 | locus YJL115W, strain asf1, stronger effect = lower value 1.06 | locus YJL129C, strain trk1, stronger effect = lower value 0.976 | locus YJL134W, strain LCB3, stronger effect = lower value 1.04 | locus YJL154C, strain vps35, stronger effect = lower value 1.06 | locus YJL164C, strain tpk1, stronger effect = lower value 1.03 | locus YJL166W, strain qcr8, stronger effect = lower value 1.06 | locus YJL168C, strain set2, stronger effect = lower value 1.04 | locus YJL187C, strain SWE1 (second series), stronger effect = lower value 1.03 | locus YJL187C, strain SWE1, stronger effect = lower value 1.06
active: locus YBR021W, strain FUR4, stronger effect = lower value 1.16 [resistant] | locus YBR171W, strain sec66, stronger effect = lower value 1.12 [resistant] | locus YCL069W, strain vba3, stronger effect = lower value 1.08 [resistant] | locus YDR137W, strain rgp1, stronger effect = lower value 1.24 [resistant] | locus YDR392W, strain spt3, stronger effect = lower value 0.732 | locus YER155C, strain BEM2, stronger effect = lower value 1.13 [resistant] | locus YGL227W, strain vid30, stronger effect = lower value 1.09 [resistant]
